Screening results: PubChem BioAssay, National Center for Advancing Translational Sciences (NCATS)
Hits are enriched below; roughly 7% of the tested compounds scored in any of these assays.
GCN5L2 inh: blocks human GCN5L2 histone acetyltransferase. Q92830. GCN5L2 HAT assay, ThioGlo1 CoA-SH fluorescence. 390,000 compounds, 0.21% hits. Potency, µM (titrated, usually from 58.9 µM), actives largely listed as inhibitors
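Titration-based screen in which CoA formation is detected via maleimide probe ThioGlo1 (50uM) turning fluorescent on thiol reaction; substrates H3(1-25) 75uM and acetyl-CoA 70uM, GCN5L2 20nM, 20 min incubation at room temperature.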
PLK1 PBD inh: inhibitors of human PLK1 polo-box domain binding; AID 720504; Potency, µM, most hits filed as inhibitors; 360,000 compounds, 2.8% hits; Plk1 PBD binding of FITC phosphopeptide, fluorescence polarization; further: series mostly up to about 57 µM; nearly all actives have a fitted effect of over 65% in size
HP1b binding inh: inhibitors of HP1-beta chromodomain binding to methylated histone tails; AlphaScreen HP1-beta / biotin-H3K9me3 peptide binding; AID 540317; Potency, µM (top dose mostly 114 µM), hits mostly inhibitors; 390,000 compounds, 0.56% hits; further: nearly all actives have a fitted effect of over 70% in size
Target sequence (P83916 whole entry, looked up): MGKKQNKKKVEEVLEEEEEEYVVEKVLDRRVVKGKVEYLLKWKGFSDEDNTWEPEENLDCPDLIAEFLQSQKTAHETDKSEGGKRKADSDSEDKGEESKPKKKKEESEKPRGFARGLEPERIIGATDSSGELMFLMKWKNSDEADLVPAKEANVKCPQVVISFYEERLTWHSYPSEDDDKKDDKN
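HP1-beta protein (50 nM final) preincubated 30 min at room temperature with biotinylated H3(1-18)K9me3 peptide (50 nM) in PBS pH 7.4, 0.01% Tween-20, then compound added for 30 min. AlphaScreen streptavidin donor/nickel chelate acceptor beads (10 ug/mL final), 30 min dark, luminescence read.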
PI5P4Ka inh: PI5P4K alpha (human) kinase inhibition; 330,000 compounds, 1.2% hits; PI5P4Kalpha enzyme, ADP-Glo luminescence, 60 min; active compounds read low; max response, %; active means max response of -50% or lower; inconclusive means between -30% and -50%; inactive means -30% or higher; further: value at the top dose of about 77 µM
Target sequence (P48426 whole entry, looked up): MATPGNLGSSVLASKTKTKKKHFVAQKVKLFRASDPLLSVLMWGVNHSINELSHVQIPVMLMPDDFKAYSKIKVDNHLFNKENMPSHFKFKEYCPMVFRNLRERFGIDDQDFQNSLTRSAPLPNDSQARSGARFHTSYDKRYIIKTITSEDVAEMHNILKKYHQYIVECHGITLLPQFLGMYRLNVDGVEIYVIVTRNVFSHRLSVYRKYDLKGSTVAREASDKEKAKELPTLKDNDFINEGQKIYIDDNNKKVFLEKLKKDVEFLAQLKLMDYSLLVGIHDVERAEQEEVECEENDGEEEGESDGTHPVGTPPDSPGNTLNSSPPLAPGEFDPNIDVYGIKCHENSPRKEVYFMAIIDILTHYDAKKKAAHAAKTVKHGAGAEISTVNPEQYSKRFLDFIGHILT
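Enzyme plus substrate dispensed, test compounds pinned in, then ATP (5 microM final) added. After 60 min at RT, ADP-Glo reagent 1 for 45 min and reagent 2 for 30 min preceded luminescence imaging.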
JMJD2A Tudor inh: JMJD2A Tudor domain (human) inhibition | AlphaScreen JMJD2A-Tudor / H3K4me3 peptide binding | Potency, µM (series often up to 114 µM), most hits filed as inhibitors | 390,000 compounds, 4.4% hits | AID 504339; further: nearly all actives have a fitted effect of over 50% in size
BAZ2B block: BAZ2B (human) inhibition; Q9UIF8; AlphaScreen BAZ2B-H3K14Ac peptide displacement; Potency, µM (highest dose often 114 µM), most hits filed as inhibitors; 360,000 compounds, 4.4% hits; AID 504333; further: nearly all actives have a fitted effect of over 60% in size
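BAZ2B 50 nM plus b-H3(5-23)K14Ac 50 nM, PBS pH 7.4/0.01% Tween-20, 30 min RT; compound added (max 110 uM), 30 min RT; streptavidin donor/Ni-chelate acceptor beads 10 ug/mL final, 20 min dark; AlphaScreen read.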
Hits are given with their value; – = inactive; ? = inconclusive; · = not tested or not shown; [ ] = another dose, or the depositor's remark. Unless noted, the call rests on the fitted dose curve; in most records, active means well fitted curve in the direction sought with a large enough effect; inconclusive means small, poorly fitted or top-dose-only effect, or another doubt; inactive means no such curve, though single readings can be large; an effect the other way counts as inactive or inconclusive.

SMILES	GCN5L2 inh	PLK1 PBD inh	HP1b binding inh	PI5P4Ka inh	JMJD2A Tudor inh	BAZ2B block
C[C@@H]1O[C@@H](OC2CC(O)C3(CO)C4C(CCC3(O)C2)C2(O)CCC(C3=CC(=O)OC3)C2(C)C[C@H]4O)[C@H](O)[C@H](O)[C@H]1O (stereo partly specified)	–	·	·	·	·	·
Cc1ccc(CC(=O)N2CCN(Cc3ccccc3)CC2)cc1	–	–	–	–	–	–
COc1ccc(-c2nn(-c3ccccc3)cc2C(=O)N2c3ccc(C)cc3C3CN(C)CCC32)cc1 (stereo unspecified)	–	–	–	–	–	?
c1ccc(C2CNCc3ccccc32)cc1 (stereo unspecified)	–	·	·	·	·	·
c1ccc2c(c1)Nc1ccccc1S2	–	–	?	–	?	13µM
NS(=O)(=O)c1nc[nH]c1[N+](=O)[O-]	·	–	–	–	20µM	·
COc1cc2c(cc1O)[C@H]1Cc3ccc(OC)c(O)c3CN1CC2	–	·	·	·	·	·
CCOC(=O)c1c(C)[nH]c(C)c1S(=O)(=O)N1CCC(C(=O)N2CCN(c3ccc(Cl)cc3)CC2)CC1	–	·	–	·	?	?
CC(C)COc1ccc(Cc2c(O)[nH]c(=S)[nH]c2=O)cc1	?	27µM	?	-52	–	–
Cn1cc(/C=C(\C(=O)O)C(C(=O)O)=C2CCCCC2)c2ccccc21	–	15µM	–	–	?	?
CN1CCN(S(=O)(=O)c2ccc(C3CCCCC3)cc2)CC1	–	–	–	–	89µM	–
Cc1cc(=O)oc2c3c(cc(OCC(=O)N4CCC[C@H]4C(=O)O)c12)OC(C)(C)CC3	?	–	–	–	–	–
CC(C)CC1C(C#N)=C(N)Oc2c1c(=O)oc1ccccc21 (stereo unspecified)	–	12µM	–	–	45µM	–
O=C(N/N=C1/CN2CCC1CC2)c1cccc(O)c1	–	–	–	–	45µM	?
CC(C)c1cccc(O)c(=O)c1	–	–	–	–	–	56µM
CCCOc1ccc(C(=O)NC(=S)N2C[C@H]3C[C@H](C2)c2cccc(=O)n2C3)cc1	–	27µM	–	?	?	–
CC(=O)N1C[C@H](O)C[C@H]1C(=O)O	–	?	–	–	?	–
CCn1c(NN=O)nc2ccccc21	–	–	–	–	89µM	56µM
C#CCN(C)[C@@H](C)Cc1ccccc1	11µM	·	·	·	·	·
Cc1cccc(N2C(=O)NC(=O)/C(=C\c3ccc(N4CCOCC4)cc3)C2=O)c1	–	9.47µM	?	?	–	–
O=C(O)Cc1cccnc1C(=O)O	–	·	·	·	·	·
CN1C(=O)C(=Cc2ccc(N3CCCCCC3)cc2)C(=O)N(C)C1=O	–	1.5µM	–	–	–	–
CCC1C(C#N)=C(N)Oc2c1c(=O)oc1ccccc21 (stereo unspecified)	–	–	–	–	–	–
Cc1ccccc1C1=NCC(=O)N(CC(=O)NCc2ccco2)c2sc3c(c21)CCCC3	–	–	–	·	89µM	–
CC1CC[C@@]2(OC1)OC1C(O)C3C4CC[C@H]5CC(O[C@@H]6O[C@@H](CO)[C@H](OC7OC(CO)C(O)C(OC8OCC(O)C(O)[C@H]8O)[C@@H]7O[C@@H]7OC(CO)[C@H](O)[C@@H](O[C@@H]8OC(CO)C(O)C(O)C8O)C7O)C(O)C6O)C(O)C[C@]5(C)C4CC[C@]3(C)C1C2C (stereo partly specified)	–	·	·	·	·	·
SMILES	GCN5L2 inh	PLK1 PBD inh	HP1b binding inh	PI5P4Ka inh	JMJD2A Tudor inh	BAZ2B block
C[C@@]12CC(c3ccoc3)OC(=O)C1CC[C@@]1(C)C2C2C=C[C@@]1(O)C(=O)O2 (stereo partly specified)	–	·	·	·	·	·
C/C(=C\[C@@H](N)C(=O)O)CP(=O)(O)O	–	·	·	·	·	·
O=C1/C(=C/c2cccnc2)N2CCC1CC2	–	–	–	–	–	–
COc1ccc(C#Cc2ccc3c(c2)O[C@H](CN(C)C(C)=O)[C@H](C)CN([C@@H](C)CO)S3(=O)=O)cc1	·	24µM	·	–	·	·
COc1ccc(C(=O)NCCn2cc(SC(C)c3ccccc3)c3ccccc32)cc1OC (stereo unspecified)	–	·	–	·	–	?
COP(=O)(OC)[C@@H](O)C(Cl)(Cl)Cl	–	·	·	·	·	·
C=CCn1c(O)c(N=Nc2c(C)n(C)n(-c3ccccc3)c2=O)c(=O)[nH]c1=S	–	–	–	–	25µM	7.1µM
COc1ccc(-c2n[nH]c(=S)n2-c2ccc3c(c2)OCCO3)cc1OC	–	–	–	–	3.2µM	–
Cc1cc(C)n(-c2ccc(NN=C(C#N)C#N)cc2)n1	–	–	–	–	?	32µM
O[C@@H]1CCCN2C[C@@H](O)[C@@H](O)C12 (stereo partly specified)	–	·	·	·	·	·
Cc1[nH]c2ccc(OC(F)(F)F)cc2c1CCNCc1ccc(Cl)cc1	–	–	?	–	13µM	50µM
C[Se]C[C@@H](N)C(=O)O	–	–	–	?	20µM	?
CCOP(=O)(CCP(=O)(OCC)OCC)OCC.C[CH2][Sn]([Cl])([Cl])[CH2]C	·	8.4µM	–	–	–	·
COCCN1C(=O)NC(=O)/C(=C\c2ccc(F)cc2)C1=O	–	13.4µM	–	–	–	–
FC(F)(F)c1ccccc1CNCCc1c[nH]c2ccccc12	–	–	–	–	18µM	45µM
Cc1cccc(OCC(=O)N2CCN(Cc3ccc([N+](=O)[O-])cc3)CC2)c1	–	–	?	–	10µM	–
Cn1c(=O)c2[nH]cnc2n(C)c1=O	–	–	–	–	–	?
CC1(C)C(C(Cl)Cl)C2(Cl)C(Cl)C(Cl)C1(Cl)C2(Cl)Cl (stereo unspecified)	–	·	·	·	·	·
Cc1ccc(N2CCN(C(=O)c3cn(CC4CCCCC4)nn3)C(C)C2)cc1 (stereo unspecified)	·	–	–	–	?	·
Cc1ccc(NC(=O)CN2C(=O)CN=C(c3ccccc3)c3cc(Cl)ccc32)cc1	–	–	–	–	–	–
Cc1ccc(NC(=O)CN2C(=O)CN=C(c3ccccc3)c3ccccc32)cc1	–	·	–	·	–	–
Cc1ccc(N/N=C/C=C/c2ccco2)cc1	·	–	?	–	50µM	·
C[C@@H](N)Cn1ccc2cc(F)c(Cl)cc21	–	·	·	·	·	·
Fc1ccc(CNCCc2c[nH]c3ccccc23)cc1	–	–	–	–	?	?
O=C1CCC(c2ccccc2)(C2CCN(Cc3ccccc3)CC2)C(=O)N1 (stereo unspecified)	–	–	–	–	–	–
O=C(Cc1ccccc1)N1CCN(CCCc2ccccc2)CC1	–	–	?	–	0.32µM	56µM
NC(=O)CSc1nc2cc(S(=O)(=O)N3CCOCC3)ccc2o1	–	12µM	?	–	–	·
Cc1ncsc1CCOC(=O)c1ccc([N+](=O)[O-])cc1	–	–	–	–	?	?
